Experimental data published in PubChem BioAssay AID493192 (National Center for Advancing Translational Sciences (NCATS), 2011).
Records with an inconclusive call do not appear. Values without a mark were called inactive. Calls of active or inactive are those of the source. Calls come from the whole dose curve; as a rule, active = well fitted activation curve with a large enough effect; inconclusive = small, poorly fitted or top-dose-only effect; inactive = no such curve, though single readings can be large or run the other way.

Experiment: qHTS Assay for Identifying a Potential Treatment of Ataxia-Telangiectasia: Hit Validation;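 note: phospho-KAP1 level by AlphaLISA as a proxy for ATM-like kinase activity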; for activity change, positive = activation: 0% is about no effect
Details: Ataxia-telangiectasia cell-based hit validation qHTS, in ATM-null A-T patient fibroblasts; series mostly up to 76.9 µM; activity change, positive = activation: at the top concentration
In short: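 hTERT-immortalized A-T patient fibroblasts (F2112) were dosed at up to 76.7 uM final for 60 min at 37C. After a further 30 min incubation, cells were lysed, and phospho-KAP1 was detected by AlphaLISA after 6 hr at 25C.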
Potency is the fitted concentration of half-maximal effect.

Structure (SMILES)	activity change, positive = activation [%]	Potency
CC1=NOC2(C1)N(C)c1ccccc1C2(C)C (centres undefined)	2.08	
Cn1cnc([N+](=O)[O-])c1SCCO	6.99	
C=CCN1C(=O)/C(=C/C(=O)OC)S/C1=N\NC(=O)c1ccccc1	2.81	
CCOC(=O)N1CCN(c2nc(N(c3ccccc3)c3ccccc3)nc(-n3ccnc3)n2)CC1	28	
O=C(CCCC(=O)N1CCCC1)N1CCCC1	8.68	
CC1=NN(C(C#N)c2ccc([N+](=O)[O-])cc2)C(C)(C)C1 (centres undefined)	-18.5	
CCOC(=O)CNS(=O)(=O)Cc1ccccc1	7.69	
COc1ccccc1C1CCN(C(=O)c2ccc(Cl)cc2)CC1	11.6	
COc1ccccc1N1CCN(C(=O)c2cc(=O)c3c(C)cc(C)cc3o2)CC1	-2.01	
CC(=O)Nc1ccc(NC2=C(Cl)C(=O)c3ccccc3C2=O)cc1	3.61	
COc1cc(C(=O)NCCC(=O)NCCCN2CCCCC2)cc(OC)c1OC	22.5	
O=C(c1ccc(F)cc1)c1ccc(N2CCCCC2)cc1		29.2 µM (active)
CCC(C)NC(=O)c1cn(CCOC)c(=O)c2c1c1ccccc1n2C (centres undefined)	-18.9	
CC1(C)CC2(CCO1)OC(=O)CC2C(=O)Nc1c(Cl)cccc1Cl (centres undefined)	-4.17	
NC(=O)c1cc2ccccc2o/c1=N/NC(=O)c1cccc(F)c1	25.9	
CC(=O)/C(N=Nc1nc2c([nH]1)c(=O)n(C)c(=O)n2C)=C(\C)O	5.62	
CCN(CC)c1ccc2c(Cl)c(Br)c(=O)oc2c1		36.8 µM (active)
CC(C)Nc1nc(Oc2ccc(=O)n(-c3ccccc3)n2)nc(N(C)C)n1	-6.29	
COc1ccc(C(=O)CSc2nc3ncccc3[nH]2)cc1OC	1.61	
